In the library only some 2.2% were active in any assay of this set; here they are far more common.
Mito fusion act: qHTS Assay for Small Molecule Inhibitors of Mitochondrial Division or Activators of Mitochondrial Fusion | S. cerevisiae fusion-defective mutant growth rescue, CellTiterGlo 48 h | Potency, µM (top dose mostly 46.1 µM), inactives show at the top dose growth rescue (activation), usual class: activators | 320,000 compounds, 0.23% hits | AID 485298, 2010; also: % of control where 0% means no effect; nearly all actives have a fitted effect of over 45% in size
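Luminescent cell viability in 1536-well qHTS format served as the measure of rescued growth in ts fusion-mutant S. cerevisiae cultured on non-fermentable YPEG for 48 hours at 37C.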
TDP-43 yeast inh: qHTS of TDP-43 Inhibitors; Potency, µM (titrated, usually from 46.1 µM), inactives show at the top dose growth rescue (activation), hits mostly activators; AID 652104, 2013; TDP-43 expressing yeast growth rescue, BacTiter-Glo, 24 h; 410,000 compounds, 1.8% hits; also: % of control where 0% means no effect; nearly all actives have a fitted effect of over 50% in size
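Cell-based yeast growth screen: TDP-43 expression induced in galactose, inoculum OD600=0.02 after raffinose pregrowth to mid-log. Read-out BacTiter-Glo luminescence at 24 hr, 30 deg C; inhibition of toxicity seen as signal increase.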
FUS suppressor: qHTS for Suppressors of FUS Proteinopathy: Primary screen using FUS-linked yeast assay; S. cerevisiae FUS-expressing, growth rescue, OD600, 24 h; Potency, µM (highest dose often 76.6 µM), most hits filed as activators; 390,000 compounds, 0.24% hits;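 also: plate controls were DMSO vehicle for no effect and reference control for full effect; nearly all actives have a fitted effect of over 55% in size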
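Absorbance at 600 nm, taken 24hr after compound addition, measured rescue of FUS-yeast growth at 30C. Induction used 2% galactose with seeding at OD 0.005. Controls: CP55940 from 92uM final, DMSO only.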
Abeta yeast res: qHTS for compounds that reverse cellular toxicity of Amyloid beta (A-beta) peptide in yeast: Primary Screen; Potency, µM (series often up to 46.1 µM), most hits filed as activators; 410,000 compounds, 0.063% hits; yeast expressing A-beta42, growth rescue, OD600, 48 h; response scale: 0% DMSO, 100% iron-clioquinol control; also: nearly all actives have a fitted effect of over 55% in size
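Yeast A-beta toxicity model in growth medium with pinned compounds, 48 h at 30 C; growth read as absorbance at 600 nm. Normalized to FeCl3/clioquinol equimolar mix (positive) and DMSO (negative).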
aSyn rescue: qHTS of alpha-syn Inhibitors | Yeast expressing alpha-synuclein, growth rescue, BacTiter-Glo, 24 h | Potency, µM (titrated, usually from 46.1 µM), for the others: at the highest dose growth rescue (activation), actives largely listed as activators | AID 652106, 2013 | 370,000 compounds, 0.14% hits; also: % of control where 0% means no effect; nearly all actives have a fitted effect of over 65% in size
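Rescue of yeast growth: cells expressing toxic alpha-synuclein, induced in galactose at OD600 0.02, incubated with compound 24 h at 30 C. ATP luminescence quantified growth; inhibitors of toxicity appear as activators.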
An asterisk follows results filed as active; i = inactive; ? = inconclusive; . = no result given; ! = not active in a repeat; [ ] = another dose, or the depositor's remark. Calls follow the shape of the dose curve; as a rule, active = well fitted curve in the direction sought with a large enough effect; inconclusive = small, poorly fitted or top-dose-only effect, or another doubt; inactive = no such curve, though single readings can be large; an effect the other way counts as inactive or inconclusive. Potency is read from the fitted curve at half-maximal effect.

SMILES	Mito fusion act	TDP-43 yeast inh	FUS suppressor	Abeta yeast res	aSyn rescue
O=[N+]([O-])c1ccc(S(=O)(=O)N2CCN(Cc3ccco3)CC2)cc1	-1.8%	-11.1%	i	i	-7.4%
O=C(CSc1ccc2c(c1)OCCO2)Nc1ncccc1O	-0.7%	10.6%	i	i	2.0%
O=C(O)c1cccnc1SCc1cccc(Cl)c1	-6.0%	35.5µM*!	i	i	8.8%
C=CCOc1ccc2c(c1)C(=NO)c1cc(OCC=C)ccc1-2	8.1%	0.0%	i	i	-18.8%
COc1ccc(C2c3[nH]c4ccccc4c3C[C@H]3C(=O)N(c4ccccc4C(=O)N4CCC(C(=O)O)CC4)C(=O)N23)cc1 (some centres not stated)	1.4%	6.9%	22.4µM*	i	0.3%
COc1ccc(CN(C)CC(=O)Nc2cccc(S(N)(=O)=O)c2)c(OC)c1OC	1.0%	-7.8%	i	.	-4.5%
CC(C)[C@H](NC(=O)OC(C)(C)C)c1nnc(S(=O)(=O)Cc2c(F)cccc2Cl)o1	-12.6%	11.2µM*	i	i	-22.3%
COc1ccc(-c2cc(=O)oc3c(C)c(OC(C)C(=O)NCc4ccccn4)ccc23)cc1 (configuration not stated)	0.1%	?	i	i	-2.1%
Cc1csc(NC(=O)c2ccc(COc3ccccc3)o2)n1	17.6%	22.4µM*	i	i	0.4%
CCOC(=O)c1ccccc1NC(=O)COC(=O)C1CCN(S(=O)(=O)c2ccccc2C(=O)OC)CC1	11.2%	19.5%	i	i	1.6%
CN(c1ccccc1)S(=O)(=O)c1ccc(NC(=O)c2ccc(F)cc2)cc1	.	28.8%	i	i	2.7%
CCOC(=O)c1[nH]c(C)c(CCC(=O)N2CCN(c3cc(C)ccc3C)CC2)c1C	.	0.0%[9.22 µM]	i	i	.
CCN(CC(=O)Nc1ccccc1C(F)(F)F)C(=O)c1ccc(N2CCCC2=O)cc1	3.1%	-0.1%	i	i	-2.3%
COc1ccc(F)cc1S(=O)(=O)n1nnc2ccccc21	0.0%	10µM*	?	i	?
CCC(C)(C)C1CCC(NC(=O)c2ccc(S(=O)(=O)N3CCOCC3)cc2)CC1 (configuration not stated)	16.0%	23.6%	i	i	9.8%
Cc1nnc2sc(-c3csc4c3CCCC4)nn12	11.7%	12.6µM*	?	i	-3.2%
O=C(c1ccc([N+](=O)[O-])cc1)N1CCc2ccccc2C1	19.9%	-14.7%[0.397 µM]	i	i	0.6%
Cc1ccc(C)c2c1cc(C)c1nnc(SCc3ccccn3)n12	-18.7%	11.2µM*	i	i	.
CCCN(CC1CC1)C(=S)Nc1ccc(Oc2ccccc2)cc1	25.4%	20µM*	.	i	0.3%
O=C(c1ccco1)N1CCN(c2ccc([N+](=O)[O-])cc2Cl)CC1	-3.3%	14.1µM*	i	i	1.9%
CCc1ccccc1NC(=O)CSc1ncc(S(=O)(=O)c2ccccc2)c(=O)[nH]1	.	6.8%	i	i	3.98µM*
CCOC(=O)C1CCN(C(c2cc3ccc(C)c(C)c3[nH]c2=O)c2nnnn2C2CCCCC2)CC1 (configuration not stated)	-21.1%	0.0%	35.5µM*	i	12.8%
CN(CC(=O)N(C)CC(=O)Nc1c(Cl)cccc1Cl)Cc1ccc(Br)s1	3.8%	1.0%	i	i	1.4%
COc1ccc(Br)cc1CN(C)C(=O)CNC(=O)c1ccc2ccccc2c1	-9.1%	22.4µM*	i	i	-6.4%
O=C(NNC(=S)NCc1ccccc1)c1ccc2c(c1)OCO2	-3.3%	13.8%	i	i	-3.2%
SMILES	Mito fusion act	TDP-43 yeast inh	FUS suppressor	Abeta yeast res	aSyn rescue
O=C(Cc1ccc2ccccc2c1)NO	.	.	.	.	-0.4%
CCCCC[C@@H](C)N1C[C@@H](COCc2ccccc2)Oc2cc(N3CCC[C@H]3COC)ccc2S1(=O)=O	.	7.9%	i	i	-5.3%
O=C(Nc1nc(-c2ccc3c(c2)OCCO3)cs1)C1CCCC1	-10.4%	11.2µM*	i	i	-20.1%
O=S(=O)(c1ccc(-c2csc(=Nc3ccc(OC(F)(F)Cl)cc3)n2CCCO)cc1)N1CCCC1	.	?	?	i	.
COc1ccccc1N1CCN(C(=O)c2oc3cc(C)c(C)cc3c2C)CC1	26.2%	-12.1%	i	i	-0.9%
COc1ccc(C=CC(=O)c2ccc(OC)c(OC)c2O)cc1OC	.	12.6µM*	i	i	?
O=[N+]([O-])c1ccccc1CNc1ccc(F)c(Cl)c1	26.1%	17.8µM*	i	i	-10.9%
Cc1ccc(S(=O)(=O)c2c(N)n(Cc3ccco3)c3nc4ccccc4nc23)cc1C	23.6%	0.4%	25.1µM*	i	6.0%
Oc1ccc(Br)cc1-c1cc(-c2ccccc2)n[nH]1	15.6%	24.7%	i	?	-0.2%
Cc1nc(Nc2ccccc2)sc1C(=O)Nc1ccccc1	1.3%	10µM*	i	i	-0.8%
CC(=O)CSc1nnc2c3ccccc3nc(C(C)(C)C)n12	1.5%	14.1µM*	i	i	1.5%
Cc1ccsc1/C=N/NC(=O)CSCc1ccc(Cl)cc1	8.2%	14.1µM*	i	i	?
Cc1ccc2onc(CC(=O)N3CCN(c4cccc(C)c4C)CC3)c2c1	.	25.1µM*	?	i	.
Clc1ccc(CSc2nccn2Cc2ccccc2)cc1	-12.1%	15.8µM*	i	i	2.7%
CCOC(=O)c1cnc2ccc(OCC)cc2c1N1CCN(c2ccccc2)CC1	-2.7%	17.8µM*	?	i	6.8%
CCOC(=O)c1ccc2ncc3c(-c4ccccc4)nn(-c4ccc(F)c(Cl)c4)c3c2c1	.	0.0%	i	i	.
O=S(=O)(NC1C2CC3CC(C2)CC1C3)c1ccc(F)cc1 (configuration not stated)	6.0%	8.9%	i	i	8.6%
CCN(Cc1ccccc1)c1ccc(/C=C(\C#N)c2ccccn2)cc1	0.1%	-16.7%	i	i	4.2%
CCCC1Cc2c(sc3nc(SC)nc(N)c23)CO1 (configuration not stated)	0.5%	-10.3%	i	i	-0.1%
COc1ccc(CN2C(=O)NC3(CCCc4ccccc43)C2=O)cc1F (configuration not stated)	-5.5%	11.2µM*	i	i	2.4%
S=C1NCN(Cc2cccnc2)CN1Cc1ccccc1	-5.6%	8.5%	i	i	1.8%
Cc1cccc(OCc2nnc(SCC(=O)c3ccccc3)o2)c1	-2.9%	12.6µM*	i	i	11.8%
COC(=O)c1ccc(-n2c(C)cc(C(=O)CCl)c2C)cc1	-5.3%	?	i	i	-22.6%
COc1ccc(CC(N)c2csc(NC(=O)c3cccc(OC(F)(F)F)c3)n2)cc1 (configuration not stated)	.	9.8%	i	i	-27.8%
CC(C)Cc1ccc(C(C)C(=O)Nc2cccnc2)cc1 (configuration not stated)	8.1%	-12.5%	i	i	?

Compound activity from PubChem.
